Data on 36 molecules can be found in PubChem BioAssay (NCATS).

Records with an inconclusive call do not appear. The source made the active and inactive calls. Calls follow the shape of the dose curve; as a rule, active = well fitted curve in the direction sought with a large enough effect; inconclusive = small, poorly fitted or top-dose-only effect, or another doubt; inactive = no such curve, though single readings can be large; an effect the other way counts as inactive or inconclusive. Residues, ends and D or L forms follow the SMILES beside them. *: point of attachment. Cbz = O=C(OCc1ccccc1)*
Potency is read from the fitted curve at half-maximal effect.

Test system in one experiment: not listed separately
Briefly: Validation screen for small molecules that induce DNA re-replication in MCF 10A normal breast cells (AID 463097). Also: nearly all actives have a fitted effect of over 60% in size. As to re-replication induction: 0% is about no effect. The settings on record: MCF 10A cells, DNA re-replication phenotype imaging; series mostly up to 46.1 µM; re-replication induction: at the top concentration. The procedure, abridged:
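Readout: Hoechst nuclear fluorescence intensity, 405 ex / 500-530 em, by scanning plate imager; re-replication scored as increase in nuclei with elevated DNA content. Cells exposed to compound 48 hr, 37 C, 5% CO2 beforehand.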
In the case of `N#C/C(=C\c1ccc(O)c(O)c1)C(=O)NCCCNC(=O)/C(C#N)=C/c1ccc(O)c(O)c1`, the “re-replication induction” value is 22.9% (inactive). Take `Cc1nc2c(OCc3ccccc3)cccn2c1CC#N`: the “re-replication induction” value is -1.6% (inactive). Turning to `O=C(O)C1=CCCN(CCON=C(c2ccccc2)c2ccccc2)C1`, the “re-replication induction” value was -8.52% (inactive).

On to `CCCCOc1cc(CC2CNC(=O)N2)ccc1OC` (centres undefined), for which the “re-replication induction” value is 4.46% (inactive). Still for that read-out and setting: with `O=c1cc(O)cc(/C=C/c2ccc(O)c(O)c2)o1` the figure was -0.711% (inactive); with `Nc1ncnc2c1ncn2C1CCCO1` (centres undefined), -0.371% (inactive); with `O=c1[nH]c(=O)c2nc3ccccc3nc2[nH]1`, 6.22% (inactive).

As to `CC(C)C[C@H](NC(=O)C1OC1C(=O)O)C(=O)NCCCCN=C(N)N` (some centres undefined), the “re-replication induction” value is 3.02% (inactive). `NC(=Nc1ccccc1)NC(=O)c1nc(Cl)c(N)nc1N`: the Potency was 14.1 µM (active). For the molecule `Cc1ccc2c(c1)C(N1CCN(C)CC1)=Nc1cccnc1N2`, the “re-replication induction” value was 7.11% (inactive). For `NS(=O)(=O)c1cccc2c1c([N+](=O)[O-])cc1nc(O)c(O)nc12`, the “re-replication induction” value was -6.19% (inactive). Take `O=c1ccc2c(OCCCCc3ccccc3)c3ccoc3cc2o1`: the “re-replication induction” value was 13.1% (inactive). `Cc1nc(N=Nc2cc(S(=O)(=O)O)c3cc([N+](=O)[O-])cc(S(=O)(=O)O)c3c2)c(COP(=O)(O)O)c(C=O)c1O`: the “re-replication induction” value is -10.7% (inactive). As to `Cc1ccc([N+](=O)[O-])cc1S(=O)(=O)N(C)C`, the Potency entry was “inactive”. For the molecule `O=C(O)c1ccccc1Nc1cccc(OCc2ccc3ccccc3n2)c1`, the “re-replication induction” value was 25.1% (inactive). Take `O=C(O)/C(=C/c1c(C(=O)O)[nH]c2cc(Cl)cc(Cl)c12)c1ccccc1`: the “re-replication induction” value was 21.5% (inactive).

The target of the next experiment is Ubiquitin carboxyl-terminal hydrolase 2 (Homo sapiens) (UniProt O75604). Briefly: qHTS Validation Assay for Inhibitors of Ubiquitin-specific Protease USP2a Using CHOP2 as the Reporter (AID 463106).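 As to activity, negative = inhibition: plate controls were DMSO for no effect and full inhibition by NEM for full effect.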 The note with it: USP2a cleavage of CHOP2 reporter, enzymatic; series mostly up to 38.3 µM; activity, negative = inhibition: at the top concentration. The procedure, abridged: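 USP2 core (10 nM final) was preincubated with compound 30 min at RT in pH 8.0 Tris/CaCl2/beta-ME/CHAPS buffer. Ub-CHOP2 and reporter substrate (25 nM final each) were then added, with fluorescence (Ex 485/Em 531) read after 60 min. Data were normalized to NEM full inhibition and fitted to concentration-response curves.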
Sequence of Ubiquitin carboxyl-terminal hydrolase 2 (Homo sapiens) (O75604 whole entry, looked up): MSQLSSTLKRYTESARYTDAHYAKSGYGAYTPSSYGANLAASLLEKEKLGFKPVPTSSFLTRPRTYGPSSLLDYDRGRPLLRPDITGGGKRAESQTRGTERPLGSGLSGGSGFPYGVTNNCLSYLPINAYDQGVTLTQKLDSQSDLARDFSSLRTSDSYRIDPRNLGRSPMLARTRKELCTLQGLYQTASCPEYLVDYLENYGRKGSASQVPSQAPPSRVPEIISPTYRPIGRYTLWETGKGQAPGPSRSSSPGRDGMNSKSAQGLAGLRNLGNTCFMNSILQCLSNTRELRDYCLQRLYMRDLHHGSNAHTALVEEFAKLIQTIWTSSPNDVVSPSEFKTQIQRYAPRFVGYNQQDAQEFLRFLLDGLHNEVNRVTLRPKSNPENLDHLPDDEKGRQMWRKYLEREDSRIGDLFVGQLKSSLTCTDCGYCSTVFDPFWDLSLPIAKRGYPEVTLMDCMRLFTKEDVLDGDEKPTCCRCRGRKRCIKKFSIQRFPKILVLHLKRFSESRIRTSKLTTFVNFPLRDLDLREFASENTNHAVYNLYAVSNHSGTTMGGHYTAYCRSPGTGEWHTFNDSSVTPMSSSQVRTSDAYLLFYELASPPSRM
(In qHTS, concentration-response curves come from the screen itself.)
Turning to `N=C(N)c1ccc(OCCCCCOc2ccc(C(=N)N)cc2)cc1` (tested in a mixture with another compound), the “activity, negative = inhibition” value was 4.86% (inactive). Turning to `CC(O)C(O)[C@H]1CNc2nc(N)[nH]c(=O)c2N1` (some centres undefined), the “activity, negative = inhibition” value was 1.32% (inactive). With `N#C/C(=C\c1ccc(O)c(O)c1)C(=O)NCCCNC(=O)/C(C#N)=C/c1ccc(O)c(O)c1`, the “activity, negative = inhibition” value was 4.83% (inactive). Same read-out and setting: the result for `Cc1nc2c(OCc3ccccc3)cccn2c1CC#N` reads 0.685% (inactive). `O=C(O)C1=CCCN(CCON=C(c2ccccc2)c2ccccc2)C1`: the “activity, negative = inhibition” value is 0.571% (inactive). `CC(=O)SC1CC2=CC(=O)CC[C@]2(C)C2CC[C@@]3(C)C(CC[C@@]34CCC(=O)O4)C12` (some centres undefined): the “activity, negative = inhibition” value is 0.0494% (inactive). `COc1ccc(CCn2nnnc2C2(c3ccc(C)cc3)CC2)cc1`: the “activity, negative = inhibition” value was -1.48% (inactive). As for `CC(C)[C@@H]1CC[C@@H](C)C[C@@H]1P(=O)(c1ccccc1)c1ccccc1`, the “activity, negative = inhibition” value was -0.45% (inactive). Regarding `CCCCOc1cc(CC2CNC(=O)N2)ccc1OC` (centres undefined), the “activity, negative = inhibition” value is -1.65% (inactive). With `O=c1cc(O)cc(/C=C/c2ccc(O)c(O)c2)o1`, the “activity, negative = inhibition” value is -3.05% (inactive). Take `Nc1ncnc2c1ncn2C1CCCO1` (centres undefined): the “activity, negative = inhibition” value was -1.02% (inactive).

In the case of `O=C(O)C1=CC(=C(c2ccc(O)c(C(=O)O)c2)c2ccc(O)c(C(=O)O)c2)C=CC1=O`, the Potency is 1.04 µM (active).

Consider `CCCn1c(=O)c(C)cn2nc(N)nc12`, for which the “activity, negative = inhibition” value is 1.18% (inactive). On the same count and under the same terms, with `C=CC1(C)CC(=O)C2(O)C(C)(O1)C(OC(C)=O)C(O)C1C(C)(C)CCC(O)C12C` (centres undefined) the figure was 1.59% (inactive); with `O=c1[nH]c(=O)c2nc3ccccc3nc2[nH]1`, 15.8% (inactive). On to `O=C(O)CCC/C=C\C[C@@H]1[C@@H](/C=C/[C@H](O)C2Cc3ccccc3C2)[C@@H](F)C[C@@H]1O`, for which the “activity, negative = inhibition” value is -0.808% (inactive). As to `CC(C)[C@H](NC(=O)OCc1ccccc1)C(=O)N[C@H](C=O)Cc1ccccc1` (Cbz-Val-Phe-aldehyde), the “activity, negative = inhibition” value is -0.925% (inactive).

Turning to `NC(=Nc1ccccc1)NC(=O)c1nc(Cl)c(N)nc1N`, the “activity, negative = inhibition” value was 0.159% (inactive). The same measure, in the same setting: the result for `N[C@H](C(=O)O)[C@H](Cc1ccccc1)C(=O)O` reads 0.557% (inactive); that for `CC(=O)O[C@H]1Cc2ccccc2N(C(N)=O)c2ccccc21`, 0.692% (inactive). Consider `NC[C@@H]1O[C@H](c2ccccc2)Cc2c1ccc(O)c2O`, for which the “activity, negative = inhibition” value was 3.98% (inactive). For `Cc1ccc2c(c1)C(N1CCN(C)CC1)=Nc1cccnc1N2`, the “activity, negative = inhibition” value was 17.6% (inactive). For `NS(=O)(=O)c1cccc2c1c([N+](=O)[O-])cc1nc(O)c(O)nc12`, the “activity, negative = inhibition” value is 1.72% (inactive).

Take `Nc1nc2c(nc(Br)n2C2OC3COP(=O)(O)O[C@@H]3C2O)c(=O)[nH]1` (some centres undefined): the “activity, negative = inhibition” value was 3.53% (inactive). Regarding `NCC(O)C1CCCCCCC1` (centres undefined), the “activity, negative = inhibition” value was 3.09% (inactive). For the molecule `CCN(c1nc(N)c(C(=O)N=C(N)N)nc1Cl)C(C)C`, the “activity, negative = inhibition” value is 0.291% (inactive).

For `O=c1ccc2c(OCCCCc3ccccc3)c3ccoc3cc2o1`, the “activity, negative = inhibition” value is 1.25% (inactive).

As to `CC(C)NC[C@H](O)COc1cccc2ccccc12`, the “activity, negative = inhibition” value is 0.273% (inactive). In the case of `Cc1nc(N=Nc2cc(S(=O)(=O)O)c3cc([N+](=O)[O-])cc(S(=O)(=O)O)c3c2)c(COP(=O)(O)O)c(C=O)c1O`, the “activity, negative = inhibition” value is 3.2% (inactive).

For `CN1CC(O)C(O)C(O)C1CO` (centres undefined), the “activity, negative = inhibition” value was 1.42% (inactive).

With `CCCCCCCCCCCCCCSCC(=O)O`, the “activity, negative = inhibition” value was -0.868% (inactive). For the molecule `CCCCCCC/C=C\CCCCCCCCC(=O)O`, the “activity, negative = inhibition” value is -4.35% (inactive). Still for that read-out and setting: with `Cc1ccc([N+](=O)[O-])cc1S(=O)(=O)N(C)C` the figure was 0.273% (inactive).
